Screening results from PubChem.
HDAC3 inh = HDAC3 deacetylase inhibitors, primary screen, biochemical, fluorescence, cell-free homogeneous; Histone deacetylase 3 (Homo sapiens), O15379; recombinant HDAC3, fluorogenic peptide/trypsin coupled; inhibition, % at 8.3 µM; 320,000 compounds, 0.15% hits; in the data active = inhibition above about 26%, passing the limit was not always enough; inconclusive = no clear call, values can overlap the other calls
Target sequence (O15379 whole entry, looked up): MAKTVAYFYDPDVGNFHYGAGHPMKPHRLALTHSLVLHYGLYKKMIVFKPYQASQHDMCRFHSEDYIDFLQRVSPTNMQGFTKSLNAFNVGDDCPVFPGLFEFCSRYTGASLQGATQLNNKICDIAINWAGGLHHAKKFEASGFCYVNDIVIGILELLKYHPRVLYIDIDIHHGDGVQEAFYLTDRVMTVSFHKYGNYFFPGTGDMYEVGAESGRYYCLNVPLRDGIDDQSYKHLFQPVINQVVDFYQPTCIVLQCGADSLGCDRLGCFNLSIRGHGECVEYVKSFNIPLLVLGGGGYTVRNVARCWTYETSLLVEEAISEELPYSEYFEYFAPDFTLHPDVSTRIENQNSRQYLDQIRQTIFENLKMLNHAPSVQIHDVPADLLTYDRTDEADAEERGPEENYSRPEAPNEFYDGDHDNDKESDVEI
hiPSC survival = enhancers of single-cell hiPSC survival, primary screen, ATPlite luminescence; 360,000 compounds, 0.044% hits; 100% = ROCK inhibitor wells, 0% = DMSO; AID 602274, 2012; survival enhancement, % at 20 µM; in the data active = survival enhancement above about 18%;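 note: cells exposed to compounds for 16 hours before the ATP read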
LANA-H2A inh = blockers of LANA interaction with H2A/H2B – biochemical, FP readout, HTS, primary screen; Protein LANA1 (Human herpesvirus 8 type P (isolate GK18)), Q9QR71; cell-free LANA-H2A/H2B peptide, fluorescence polarization; inhibition, % (no concentration beside the values); 320,000 compounds, 0.6% hits; AID 2629, 2010; in the data active = inhibition mostly above about 10%, no sharp cut-off; inactive = mostly below about 6.7%
DAGLB inh = DAGLB lipase inhibitors, primary screen, biochemical, fluorescence, HTS. Diacylglycerol lipase-beta (Homo sapiens), Q8NCG7. HEK293T DAGLB membrane lysate, EnzChek fluorogenic substrate. inhibition, % at 5.17 µM. 340,000 compounds, 0.059% hits; in the data active = inhibition above about 34%
Large screens that a line does not name were inactive; ! = not active in a repeat. Hits are enriched below; roughly 0.79% of the tested compounds scored in any of these assays.

Nc1nnc(SCCCOc2ccc(F)cc2)s1	LANA-H2A inh 25.3
CCCCCCc1cc2cc(-c3nnc(-c4ccccc4O)o3)c(=O)oc2cc1O	none
CC(=O)NC(c1ccccc1)c1nc(/C=C/c2ccccc2)cs1 (stereo unspecified)	none (no result: HDAC3 inh, LANA-H2A inh, DAGLB inh)
COc1cc2c(cc1OC)C(c1ccccc1)N(C(=O)C(C)(C)C)CC2 (stereo unspecified)	none (no result: HDAC3 inh, LANA-H2A inh)
Cc1ccc(NC(=O)CN(C)C(=O)CCSc2ccc(F)cc2)cc1	LANA-H2A inh 18
CCN(CC)Cc1cc(Oc2ccc(O)c(CN(CC)CC)c2)ccc1O	none (no result: HDAC3 inh, LANA-H2A inh, DAGLB inh)
Cc1oc2c(cc(NS(=O)(=O)c3ccc(F)cc3)c3ccccc32)c1C(=O)O	none
Cc1ncc(N=Nc2ccccc2Cl)c(-c2ccccc2)n1	none
Cc1cc(-c2nn(-c3ccccc3F)cc2CN2CCC(O)CC2)c(C)s1	LANA-H2A inh 34
COc1cc(/C=C2\SC(=O)N(CC(=O)Nc3cccc(C)c3)C2=O)cc([N+](=O)[O-])c1O	none (no result: HDAC3 inh, LANA-H2A inh, DAGLB inh)
OCC1(CCCc2ccccc2)CCN(Cc2cnc(N3CCOCC3)s2)CC1	none
CCN1CCN(C(=O)C2c3cc(OC)c(OC)cc3C(=O)N(C)C2c2ccc(SC)cc2)CC1 (stereo unspecified)	HDAC3 inh 28.2
COc1ccc(C2C(C(=O)N3CCN(C)CC3)c3cc(OC)c(OC)cc3C(=O)N2C)cc1 (stereo unspecified)	LANA-H2A inh active
CCOc1ccc(NC(=O)C(c2ccccn2)N(C(=O)CCl)c2ccc(F)cc2)cc1 (stereo unspecified)	LANA-H2A inh 33
CN(C)CCNc1ncnc2c1ncn2[C@H]1CN(Cc2cccs2)C[C@@H](CO)O1	none (no result: HDAC3 inh, LANA-H2A inh, DAGLB inh)
CCCCCCC1(C)NC(=S)N(c2ccccc2)N1 (stereo unspecified)	HDAC3 inh inconclusive, LANA-H2A inh 13
C[c-]1[c-](C)[c-](C)[c-](C)[c-]1C.[Fe].c1cc2nccc(N3CCCC3)[c-]2c1 (stereo unspecified)	HDAC3 inh 29.4!
Cc1ccc(-n2c(CNC(=O)c3cccs3)nnc2SCC(=O)NO)cc1	HDAC3 inh 53
Cc1c(Cc2ccccc2)sc(/N=C/c2ccc3ccccc3c2)c1C(N)=O	LANA-H2A inh active
COCCNC(=O)C[C@H]1C[C@H]2c3cc(NS(=O)(=O)c4ccc(F)cc4)ccc3O[C@H]2[C@H](CO)O1	none (no result: HDAC3 inh, LANA-H2A inh)
CCCNC(=O)COC(=O)c1ccccc1C(=O)c1ccc(Cl)c([N+](=O)[O-])c1	hiPSC survival 20
CC(=O)Nc1ccc(-c2cn3ccsc3n2)cc1	LANA-H2A inh 14.6
O=C(Cc1ccc(S(=O)(=O)N2CCOCC2)s1)Nc1cc(Cl)ccc1Cl	LANA-H2A inh active
O=c1nc(SCc2cccc(C(F)(F)F)c2)nc2ccccn12	LANA-H2A inh 17
Cn1nccc1C(=O)OCC(=O)Nc1ccccc1Cl	none (no result: HDAC3 inh, LANA-H2A inh)
O=C1CCCN2N=C(SCC(=O)Nc3cccc(Cl)c3)SC2=N1	LANA-H2A inh 26.5
O=C(O)c1ccc(N=Nc2c(O)[nH]c3ccc(Br)cc23)cc1	none
CC(C)=N/N=C1\NC(=O)C(C)S1 (stereo unspecified)	none
O=C(c1cccs1)n1nc(-c2ccco2)nc1SCc1ccccc1	HDAC3 inh 65 (no result: hiPSC survival, DAGLB inh)
CN1CCc2cccc3c2[C@@H]1Cc1ccc(O)c(O)c1-3	LANA-H2A inh active (no result: HDAC3 inh)
COc1ccccc1CNC(=O)COC(=O)/C=C/c1ccc2ccccc2n1	LANA-H2A inh 17
COc1ccc(S(=O)(=O)N2CCOCC2)cc1NC(=O)CCc1nc2ccccc2c(=O)[nH]1	none
Cc1c(C=O)c(=O)n(-c2ccccc2)n1C	none
Cc1ccc(CNC(=O)C2CCN(C(=O)Nc3ccc(C)cc3)CC2)cc1	none (no result: HDAC3 inh, LANA-H2A inh)
CCN(CC(=O)NC1CCS(=O)(=O)C1)S(=O)(=O)c1ccc(Br)cc1 (stereo unspecified)	none
CN1CCN(C(=O)CCN2C(=O)/C(=C/c3ccc(F)cc3)SC2=S)CC1	LANA-H2A inh 11.7
CCCC(=O)n1nc(-c2ccc(Cl)cc2)nc1SC	HDAC3 inh 32
CC(C)(C)OC(=O)NCCCC[C@H](NC(=O)c1[nH]cnc1C(=O)N[C@@H](Cc1ccccc1)C(=O)OCc1ccccc1)C(=O)OC(C)(C)C	HDAC3 inh 38
CCOc1ccc(N2C(=O)C3ON(c4ccccc4)C(c4ccco4)C3C2=O)cc1 (stereo unspecified)	LANA-H2A inh 11.4
Cc1ccc(N(C(=O)CCC(=O)Nc2ccccn2)C(C(=O)NC(C)C)c2ccc(F)cc2)cc1 (stereo unspecified)	LANA-H2A inh 17.9
COc1ccc(C(=O)n2cnnc2N)cc1	HDAC3 inh 81
O=C(NCCc1ccccc1)c1cnc2n(c1=O)CCS2	HDAC3 inh inconclusive, LANA-H2A inh 13
CCCCCCCCCCOC(=O)Cn1c(COc2ccc(Cl)cc2)[n+](C)c2ccccc21	HDAC3 inh 52.0
C[C@@H](NC(=O)c1nc[nH]c1C(=O)N[C@@H](Cc1ccccc1)C(=O)OC(C)(C)C)c1ccccc1	none
O=C(CNC(=O)C(c1ccccc1)c1ccccc1)N/N=C\c1cccc(O)c1	LANA-H2A inh 94
CCOC(=O)c1ccc(NC(=O)CSc2nnc(-c3cccs3)n2C)cc1	none
CCCCCCN1C=CC=C/C1=C/C=C(C#N)C#N	LANA-H2A inh 10
CCC(NC(=O)c1ccc2nc(Cc3ccc(OC)cc3)oc2c1)c1ccncc1 (stereo unspecified)	none
COC(=O)c1cc(OC)nc(OC)c1	LANA-H2A inh 25.0
CC1(C)C(=O)NCCN1C(=O)CC1C(=O)NCCN1Cc1cccc(C(F)(F)F)c1 (stereo unspecified)	none (no result: HDAC3 inh, LANA-H2A inh)
O=C(Nc1ccncc1)c1c(F)c(F)c(F)c(F)c1F	hiPSC survival 44
CC(NC(=O)CNC(=O)c1sc2ccccc2c1Cl)c1cccnc1 (stereo unspecified)	LANA-H2A inh 22
Nc1ccc(S(=O)(=O)NN=Cc2ccccc2[N+](=O)[O-])cc1	none (no result: HDAC3 inh, LANA-H2A inh)
O=C(NC1CCCCC1)C1c2ccccc2OCC(=O)N1Cc1cccnc1 (stereo unspecified)	none (no result: HDAC3 inh, LANA-H2A inh, DAGLB inh)
CC1(Oc2ccc(CC#N)cc2)CCN(Cc2ccc(-n3ccnc3)cc2)C1 (stereo unspecified)	none (no result: HDAC3 inh, LANA-H2A inh, DAGLB inh)
O=C(Nc1ccc(-c2cn3ccsc3n2)cc1)C1CC1	none
O=C(NC(=S)Nc1ccc2c(c1)OCCO2)c1ccccc1F	LANA-H2A inh 13
Nc1nonc1OCCN1CCN(c2ccc([N+](=O)[O-])c3cccnc23)CC1	none (no result: DAGLB inh)
CCCC(=O)Nc1ccccc1NC(C)=O	LANA-H2A inh 18
Cn1cc(C(=O)N2CCCC(Nc3ccc(F)cc3)C2)c2ccccc21 (stereo unspecified)	none
COC(=O)[C@]1(C)N[C@H](CN(C)C(=O)Nc2ccc(C(F)(F)F)cc2)[C@@H]2C(=O)N(C)C(=O)[C@@H]21	none
Cc1ccc(C)c(S(=O)(=O)N2CCN(C(=O)C3CCN(c4ncnc5sc(C)c(C)c45)CC3)CC2)c1	none
Cc1ccc(S(=O)(=O)/N=C2\C=C(Nc3ccc(O)cc3)C(=O)c3ccccc32)cc1	DAGLB inh 46
Cc1ccc(S(=O)(=O)N/N=C/c2cccn2-c2ccc(Cl)cc2)cc1	none
N#C/C(=N/Nc1ccc([N+](=O)[O-])cc1)C(=N)N1CCCCC1	none (no result: HDAC3 inh, LANA-H2A inh)
CCC(=NNc1ccc([N+](=O)[O-])cc1[N+](=O)[O-])c1ccccc1	none (no result: HDAC3 inh, LANA-H2A inh, DAGLB inh)
